The whole screen tested about 37,000 compounds, of which about 100 (0.27%) were called active. No stated cut-off is given here; in the data, active means inhibition above about 85%; inconclusive means no clear call, values can overlap the other calls; inactive means below about 68%. Many of the other results were omitted from the sample, so actives are more common in it than they were.

This assay can be described thus: inhibitors of MITF, primary screen, MITF inhibitor project, cell-based, luminescence (AID 2240).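 Further: human melanocyte line stably carrying TRPM1 promoter luciferase reporter.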 Conditions: TRPM1 promoter luciferase, 24 h, stronger effect = higher value, concentration not given here.
With `CN[C@@H]1C[C@H]2O[C@@](C)([C@@H]1OC)n1c3ccccc3c3c4c(c5c6ccccc6n2c5c31)C(=O)NC4`, the inhibition (as a rule, the drop in the measured response relative to a control, in per cent) is 106% (active).
Regarding `COc1ccc(CNCc2nc3ccccc3c(=O)n2-c2ccc(F)cc2)cc1`, the inhibition was 8.31% (inactive).
The result for `CCCCC/C=C\C/C=C\C/C=C\CCCCCCC(=O)NCCO` reads -1.85% (inactive); that for `C[C@H]1CCC/C=C/C2C[C@H](O)C[C@H]2[C@H](O)/C=C\C(=O)O1` (stereo not given in full), 108% (active).
Next, `COc1ccc2[nH]cc(CCNCc3ccc(Br)cc3)c2c1`: -13.8% (inactive); `c1cncc(CNCCc2c[nH]c3ccccc23)c1`: 1.76% (inactive); `C[C@H]1O[C@@H](O[C@H]2CC[C@]3(CO)C4CC[C@]5(C)[C@@H](C6=CC(=O)OC6)CC[C@]5(O)[C@@H]4CC[C@H]3C2)[C@H](O)[C@H](O)[C@@H]1O[C@@H]1O[C@H](CO)[C@@H](O)[C@H](O)[C@H]1O` (stereo not given in full): 10.7% (inactive).
Regarding `c1ccc2c(c1)[I+]c1ccccc1-2`, the inhibition was 90% (active).
Next, `CC=C1CN2C3CC1C1(C(=O)OC)C2CC2(c4ccccc4N(C)C32)C1O` (stereo not given): 4.01% (inactive).
The result for `CN(C)C(=O)Oc1cc(OC(=O)N(C)C)cc(C(O)CNC(C)(C)C)c1` (stereo not given) reads -14.7% (inactive).
Consider `COC1=CC23CCN(C)[C@H](Cc4cc(OC)c(OC)cc42)C3=CC1=O`, for which the inhibition was 2.51% (inactive).
The result for `COc1ccccc1N1C(=O)NC(=O)C(CCc2ccncc2)(Cc2cccc3ccccc23)C1=O` (stereo not given) reads 7.09% (inactive); that for `CCCN(C/C=C/I)C1CCc2ccc(O)cc2C1` (stereo not given), -11.9% (inactive); that for `Cc1ncsc1CCCl`, -1.18% (inactive).
As to `CC(C)c1c(CN(C)C(C)Cc2ccccc2)n(C)n(-c2ccccc2)c1=O` (stereo not given), the inhibition was 20.5% (inactive).

These data come from PubChem BioAssay AID2240 (Broad Institute, 2010).
